# What was measured:
# Experiment in all cases: SPOT peptide array binding signal intensity (averaged, normalized) (arbitrary units (background-subtracted, floor 0; scale differs between SH3 domains)); higher = stronger binding of the SH3 domain to the peptide
# [1] = target: AgAbp1
# Outline: (§1)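 Binding signal refers to normalized, background-subtracted spot intensity averaged over replicates, expressed in arbitrary units that differ between domains. GST-fused SH3 domains from four yeast species were incubated at 10 μg/ml overnight at 4°C on cellulose membranes of synthetic 15-mer peptides with cysteines replaced by serines. Bound protein was detected with anti-GST antibody, an HRP anti-mouse secondary and luminol, and quantified with Genespotter.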
# [2] = target: AgBbc1
# Outline: as §1
# [3] = target: AgBem1-D1
# Outline: as §1
# [4] = target: AgBzz1-D1
# Outline: as §1
# [5] = target: AgBzz1-D2
# Outline: as §1
# [6] = target: AgCyk3
# Outline: as §1
# [7] = target: AgFus1
# Outline: as §1
# [8] = target: AgHof1
# Outline: as §1
# [9] = target: AgHse1
# Outline: as §1
# [10] = target: AgLsb1
# Outline: as §1
# [11] = target: AgLsb4
# Outline: as §1
# [12] = target: AgMyo5
# Outline: as §1
# [13] = target: AgNbp2
# Outline: as §1
# [14] = target: AgRvs167
# Outline: as §1
# [15] = target: AgSho1
# Outline: as §1
# [16] = target: AgSla1-D1-D2
# Outline: as §1
# [17] = target: AgSla1-D3
# Outline: as §1
# [18] = target: CaAbp1-D1
# Outline: as §1
# [19] = target: CaAbp1-D2
# Outline: as §1
# [20] = target: CaBbc1
# Outline: as §1
# [21] = target: CaBem1-D1
# Outline: as §1
# [22] = target: CaBzz1-D1
# Outline: as §1
# [23] = target: CaBzz1-D2
# Outline: as §1
# [24] = target: CaCyk3
# Outline: as §1
# [25] = target: CaFus1
# Outline: as §1
# [26] = target: CaHof1
# Outline: as §1
# [27] = target: CaHse1
# Outline: as §1
# [28] = target: CaLsb1
# Outline: as §1
# [29] = target: CaLsb4
# Outline: as §1
# [30] = target: CaMyo5
# Outline: as §1
# [31] = target: CaNbp2
# Outline: as §1
# [32] = target: CaRvs167
# Outline: as §1
# [33] = target: CaRvs167-3
# Outline: as §1
# [34] = target: CaSho1
# Outline: as §1
# [35] = target: CaSla1-D1-D2
# Outline: as §1
# [36] = target: CaSla1-D3
# Outline: as §1
# [37] = target: ScAbp1
# Outline: as §1
# [38] = target: ScBbc1
# Outline: as §1
# [39] = target: ScBem1-D1
# Outline: as §1
# [40] = target: ScBzz1-D1
# Outline: as §1
# [41] = target: ScBzz1-D2
# Outline: as §1
# [42] = target: ScCyk3
# Outline: as §1
# [43] = target: ScFus1
# Outline: as §1
# [44] = target: ScHof1
# Outline: as §1
# [45] = target: ScHse1
# Outline: as §1
# [46] = target: ScLsb1
# Outline: as §1
# [47] = target: ScLsb2
# Outline: as §1
# [48] = target: ScLsb3
# Outline: as §1
# [49] = target: ScLsb4
# Outline: as §1
# [50] = target: ScMyo3
# Outline: as §1
# [51] = target: ScMyo5
# Outline: as §1
# [52] = target: ScNbp2
# Outline: as §1
# [53] = target: ScPex13
# Outline: as §1
# [54] = target: ScRvs167
# Outline: as §1
# [55] = target: ScSho1
# Outline: as §1
# [56] = target: ScSla1-D1-D2
# Outline: as §1
# [57] = target: ScSla1-D3
# Outline: as §1
# [58] = target: SpAbp1-D1
# Outline: as §1
# [59] = target: SpBbc1
# Outline: as §1
# [60] = target: SpBzz1-D1
# Outline: as §1
# [61] = target: SpBzz1-D2
# Outline: as §1
# [62] = target: SpCyk3
# Outline: as §1
# [63] = target: SpHof1
# Outline: as §1
# [64] = target: SpHof1-2
# Outline: as §1
# [65] = target: SpHof1-3
# Outline: as §1
# [66] = target: SpHse1
# Outline: as §1
# [67] = target: SpLsb1
# Outline: as §1
# [68] = target: SpLsb4
# Outline: as §1
# [69] = target: SpMyo1
# Outline: as §1
# [70] = target: SpNbp2
# Outline: as §1
# [71] = target: SpPex13
# Outline: as §1
# [72] = target: SpRvs167
# Outline: as §1
# [73] = target: SpSla1-D1-D2
# Outline: as §1
# [74] = target: SpSla1-D3
# Outline: as §1
binder,measurement,setting,value
YSRKKLPVVLSKMTL,SPOT peptide array binding signal intensity,[1],68
same,SPOT peptide array binding signal intensity,[2],21.5
same,SPOT peptide array binding signal intensity,[3],45.5
same,SPOT peptide array binding signal intensity,[4],82.5
same,SPOT peptide array binding signal intensity,[5],43.5
same,SPOT peptide array binding signal intensity,[6],3
same,SPOT peptide array binding signal intensity,[7],109
same,SPOT peptide array binding signal intensity,[8],28.8
same,SPOT peptide array binding signal intensity,[9],126
same,SPOT peptide array binding signal intensity,[10],223
same,SPOT peptide array binding signal intensity,[11],12
same,SPOT peptide array binding signal intensity,[12],3.25
same,SPOT peptide array binding signal intensity,[13],48.5
same,SPOT peptide array binding signal intensity,[14],3.5
same,SPOT peptide array binding signal intensity,[15],190
same,SPOT peptide array binding signal intensity,[16],57
same,SPOT peptide array binding signal intensity,[17],14.5
same,SPOT peptide array binding signal intensity,[18],444
same,SPOT peptide array binding signal intensity,[19],126
same,SPOT peptide array binding signal intensity,[20],15.8
same,SPOT peptide array binding signal intensity,[21],35.5
same,SPOT peptide array binding signal intensity,[22],197
same,SPOT peptide array binding signal intensity,[23],92.2
same,SPOT peptide array binding signal intensity,[24],8
same,SPOT peptide array binding signal intensity,[25],166
same,SPOT peptide array binding signal intensity,[26],2
same,SPOT peptide array binding signal intensity,[27],17.2
same,SPOT peptide array binding signal intensity,[28],16
same,SPOT peptide array binding signal intensity,[29],25.5
same,SPOT peptide array binding signal intensity,[30],4.75
same,SPOT peptide array binding signal intensity,[31],143
same,SPOT peptide array binding signal intensity,[32],16.7
same,SPOT peptide array binding signal intensity,[33],11.5
same,SPOT peptide array binding signal intensity,[34],131
same,SPOT peptide array binding signal intensity,[35],264
same,SPOT peptide array binding signal intensity,[36],131
same,SPOT peptide array binding signal intensity,[37],108
same,SPOT peptide array binding signal intensity,[38],11
same,SPOT peptide array binding signal intensity,[39],31
same,SPOT peptide array binding signal intensity,[40],67.5
same,SPOT peptide array binding signal intensity,[41],75
same,SPOT peptide array binding signal intensity,[42],9
same,SPOT peptide array binding signal intensity,[43],108
same,SPOT peptide array binding signal intensity,[44],4.5
same,SPOT peptide array binding signal intensity,[45],370
same,SPOT peptide array binding signal intensity,[46],191
same,SPOT peptide array binding signal intensity,[47],1100
same,SPOT peptide array binding signal intensity,[48],24.5
same,SPOT peptide array binding signal intensity,[49],12.5
same,SPOT peptide array binding signal intensity,[50],6
same,SPOT peptide array binding signal intensity,[51],6
same,SPOT peptide array binding signal intensity,[52],95
same,SPOT peptide array binding signal intensity,[53],150
same,SPOT peptide array binding signal intensity,[54],8.33
same,SPOT peptide array binding signal intensity,[55],2450
same,SPOT peptide array binding signal intensity,[56],300
same,SPOT peptide array binding signal intensity,[57],53.2
same,SPOT peptide array binding signal intensity,[58],243
same,SPOT peptide array binding signal intensity,[59],3
same,SPOT peptide array binding signal intensity,[60],137
same,SPOT peptide array binding signal intensity,[61],1.5
same,SPOT peptide array binding signal intensity,[62],4
same,SPOT peptide array binding signal intensity,[63],76.8
same,SPOT peptide array binding signal intensity,[64],27.2
same,SPOT peptide array binding signal intensity,[65],295
same,SPOT peptide array binding signal intensity,[66],77.8
same,SPOT peptide array binding signal intensity,[67],48
same,SPOT peptide array binding signal intensity,[68],40.5
same,SPOT peptide array binding signal intensity,[69],6
same,SPOT peptide array binding signal intensity,[70],49.5
same,SPOT peptide array binding signal intensity,[71],53
same,SPOT peptide array binding signal intensity,[72],8.67
same,SPOT peptide array binding signal intensity,[73],11.5
same,SPOT peptide array binding signal intensity,[74],41.5
LRWRHKFFLPAIAAI,SPOT peptide array binding signal intensity,[61],≤ 0
same,SPOT peptide array binding signal intensity,[62],1
same,SPOT peptide array binding signal intensity,[63],33.1
same,SPOT peptide array binding signal intensity,[64],2.25
same,SPOT peptide array binding signal intensity,[65],830
same,SPOT peptide array binding signal intensity,[66],667
same,SPOT peptide array binding signal intensity,[67],≤ 0
same,SPOT peptide array binding signal intensity,[68],21.2
same,SPOT peptide array binding signal intensity,[69],≤ 0
same,SPOT peptide array binding signal intensity,[70],41.8
same,SPOT peptide array binding signal intensity,[71],6.25
same,SPOT peptide array binding signal intensity,[72],1
same,SPOT peptide array binding signal intensity,[73],2
same,SPOT peptide array binding signal intensity,[74],≤ 0
